Each structure is given as a SMILES string. Where “and” joins values, the source holds several entries; their conditions need not be identical. Equal entries are not always repeated. Structures can show the parent of a compound that is named as a salt. In all, about 3,200 compounds were measured (“nuclei count (viability) relative to DMSO”: median about 99, lowest 2% from about 16 on). This excerpt belongs to a sample that is enriched for the lowest values.

Results on 51 molecules are retold here after the supplement of paper PMC8183993.

In the experiment the test system is U2OS. Kind of experiment: nuclei count (viability) relative to DMSO (% of DMSO); higher = more viable cells. The note with it: 10 µM; 24 h. How it is done:
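Primary image-based screen in U2OS cells: compounds at 10 uM for 24 h, then a 1 h o-propargyl-puromycin (OPP) pulse, click labelling, and high-throughput microscopy. Mean cytoplasmic OPP intensity and nuclei count were normalised to DMSO wells within each plate (DMSO = 100) and averaged over triplicate plates.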
Consider `CC(C)c1ccc(NC(=O)Cn2cnc3c2c(=O)n(C)c(=O)n3C)cc1`, for which the nuclei count was determined as 103.

`COc1cc2c(NC3CCN(C(C)C)CC3)nc(N3CCC(F)(F)CC3)nc2cc1OCCCN1CCCC1`: the nuclei count stood at 50.6.

`C[C@@H]1CN(CCCn2c3ccccc3c3ccccc32)C[C@H](C)N1` [Rimcazole dihydrochloride] came in with a nuclei count of 80.

For `CCN(CC)CCCC(C)Nc1ccnc2cc(Cl)ccc12` (stereo unspecified) [Chloroquine], the nuclei count amounted to 96.6.

Take `CCN(CC)CCCC(C)Nc1ccnc2cc(Cl)ccc12` (stereo unspecified) [Chloroquine diphosphate]: the nuclei count was found to be 103.

`CCN(CC)CCCC(C)Nc1c2ccc(Cl)cc2nc2ccc(OC)cc12` (stereo unspecified) [Quinacrine dihydrochloride dihydrate] had a nuclei count of 12.9.

In turn, `CCN(CCO)CCCC(C)Nc1ccnc2cc(Cl)ccc12` (stereo unspecified) [Hydroxychloroquine] came in with a nuclei count of 85.7.

`CCN(CCO)CCCC(C)Nc1ccnc2cc(Cl)ccc12` (stereo unspecified) [Hydroxychloroquine sulfate] displayed a nuclei count of 96.1.

As to `CC1=CC(=O)C(C(C)C)=CC1=O` [Thymoquinone], the nuclei count was found to be 103.

Molecule `COc1ccc(CCN(C)CCCOc2ccc(S(=O)(=O)c3c(C(C)C)n(C)c4ccccc34)cc2)cc1OC` gave a nuclei count of 47.5.

In the case of `C1CCC(C(CC2CCCCN2)C2CCCCC2)CC1` (stereo unspecified) [Perhexiline maleate], the nuclei count was 5.66.

Consider `COc1cc(-c2cn(C)c(=O)c3cnccc23)c(OC)cc1CN(C)C`, for which the nuclei count was 110.

`Cc1ccc(-n2nc(C(C)(C)C)cc2NC(=O)Nc2ccc(OCCN3CCOCC3)c3ccccc23)cc1` [BIRB 796 (Doramapimod)] came in with a nuclei count of 94.7.

As to `COc1ccc(NC(=O)c2ccc(-c3ccc(-c4noc(C)n4)cc3C)cc2)cc1OCCN(C)C`, the nuclei count came out at 100.

`COc1ccc2cc3[n+](cc2c1OC)CCc1cc2c(cc1-3)OCO2` [Berberine HCl] had a nuclei count of 98.6.

In turn, `C[n+]1cc2c3c(ccc2c2ccc4cc5c(cc4c21)OCO5)OCO3` [Sanguinarine chloride] returned a nuclei count of 12.

`Cc1[nH]c2ccccc2c1C(Nc1ccccn1)c1ccc(Cl)cc1` (stereo unspecified) yielded a nuclei count of 93.9.

Consider `CC[N+](C)(CC)CC(=O)Nc1c(C)cccc1C` [N-Methyllidocaine iodide], for which the nuclei count amounted to 98.4.

Molecule `CC1=C(C(=O)OCCN(Cc2ccccc2)c2ccccc2)C(c2cccc([N+](=O)[O-])c2)C(P2(=O)OCC(C)(C)CO2)=C(C)N1` (stereo unspecified) [Efonidipine hydrochloride monoethanolate] yielded a nuclei count of 99.9.

In turn, `COc1cc(NC(C)CCCN)c2ncccc2c1` (stereo unspecified) [Primaquine diphosphate] registered a nuclei count of 15.7.

In turn, `CCC(C)N(C)C(=O)c1cc2ccccc2c(-c2ccccc2Cl)n1` (stereo unspecified) returned a nuclei count of 106.

For `COC(=O)c1c(-c2cc(OC)c(OC)c(OC)c2)c2ccnc(OCc3ncccn3)c2c(=O)n1Cc1ccnc(C)c1` [T 0156 hydrochloride], the nuclei count amounted to 107.

For the molecule `COc1cc2nccc(Oc3ccc(NC(=O)C4(C(=O)Nc5ccc(F)cc5)CC4)cc3)c2cc1OC` [XL-184 free base (Cabozantinib)], the nuclei count stood at 51.5.

Turning to `COc1cc2c(Nc3ccc(NC(=O)c4ccccc4)cc3)ncnc2cc1OCCCN1CCOCC1`, the nuclei count was 49.8 and 53.3.

`COc1cc2nccc(Oc3ccc(NC(=O)C4(C(=O)Nc5ccc(F)cc5)CC4)cc3)c2cc1OC` [Cabozantinib malate] displayed a nuclei count of 59.

`COc1cc2c(Oc3ccc(NC(=O)C4(C(=O)Nc5ccc(F)cc5)CC4)cc3F)ccnc2cc1OCCCN1CCOCC1` had a nuclei count of 12.

As to `O=C1c2c(O)cc(O)cc2OC(c2ccc(O)c(O)c2)C1O` (stereo unspecified) [Taxifolin (Dihydroquercetin)], the nuclei count came to 90.7.

Molecule `O=C(O)c1ccc(O)c2ncccc12` showed a nuclei count of 99.5.

Molecule `COc1ccc([C@@H]2CNC(=O)C2)cc1OC1CCCC1` [(R)-(-)-Rolipram] yielded a nuclei count of 96.2.

`CC[N+](CC)(CC)CC(=O)Nc1c(C)cccc1C` [QX 314 chloride] gave a nuclei count of 104.

Molecule `CC[N+](CC)(CC)CC(=O)Nc1c(C)cccc1C` [QX-314 bromide] showed a nuclei count of 104.

In turn, `CC[N+](CC)(CC)CC(=O)Nc1c(C)cccc1C` [QX 314 bromide] registered a nuclei count of 97.5.

As to `CCCCCCCCCCCCCCCC[N+](C)(C)CCN(Cc1ccc(OC)cc1)c1ncccn1` [Thonzonium bromide], the nuclei count is 12.1.

`CN(C)CCN(Cc1ccc(Cl)cc1)c1ccccn1` [Chloropyramine hydrochloride] registered a nuclei count of 105.

As for `COc1ccc(CN(CCN(C)C)c2ccccn2)cc1` [Mepyramine maleate], the nuclei count came out at 104.

For the molecule `COc1ccc(CN(CCN(C)C)c2ccccn2)cc1` [Pyrilamine maleate], the nuclei count turned out to be 102.

With `CC(=O)O[C@@H]1C[C@H]2C(C)(C)C(=O)C=C[C@]2(C)[C@H]2CC[C@@]3(C)[C@H](c4ccoc4)OC(=O)[C@H]4O[C@]43[C@@]21C` [Gedunin], the nuclei count stood at 85.6.

On to `COC1CCC(C(=O)c2ccc3nc4c(cc3c2)CCCO4)CC1` (stereo unspecified), for which the nuclei count was 96.5.

For the molecule `CCn1cc(-c2cccc(C(F)(F)F)c2)c2sc(C(=N)NC3CCS(=O)(=O)CC3)cc2c1=O`, the nuclei count is 91.5.

`Cc1ccc(C(=O)N(CCCN)[C@@H](c2oc3cc(Cl)ccc3c(=O)c2Cc2ccccc2)C(C)C)cc1` returned a nuclei count of 20.5.

Molecule `Cc1ccc(C(=O)N(CCCN)[C@@H](c2nc3cc(Cl)ccc3c(=O)n2Cc2ccccc2)C(C)C)cc1` came in with a nuclei count of 9.23.

`Fc1ccc(-c2nc3n(c2-c2ccncc2)CCS3)cc1` displayed a nuclei count of 103.

`C[C@H]1C[C@H]2[C@@H]3CCC4=CC(=O)C=C[C@]4(C)[C@H]3C(=O)C[C@]2(C)[C@@]1(O)C(=O)CO` [Betapar (Meprednisone)] registered a nuclei count of 107.

As for `C[C@H](CC[C@@H]1OC1(C)C)[C@H]1CC[C@H]2[C@@H]3CC=C4C[C@@H](O)CC[C@]4(C)[C@H]3CC[C@]12C` [24(S),25-Epoxycholesterol], the nuclei count amounted to 107.

The molecule `Cc1c(NC(=O)OC[C@@H]2COCCN2)cn2ncnc(Nc3ccc4c(cnn4Cc4cccc(F)c4)c3)c12` yielded a nuclei count of 100.

As for `CC1(C)C(=O)NC2=C1C(=O)C(=O)c1ccccc12`, the nuclei count is 40.5 and 19.2.

On to `COc1ccc(NS(=O)(=O)c2sc3ccc(Cl)cc3c2C)cc1N1CCNCC1`, for which the nuclei count was determined as 98.3.

Turning to `O=C(Nc1ccccc1)C12CC1C(=NO)c1ccccc1O2` (stereo unspecified), the nuclei count was determined as 99.8.

The molecule `Cc1cc(-c2ccccc2)nnc1NCCN1CCOCC1` [Minaprine dihydrochloride] yielded a nuclei count of 102.

Consider `O=C(NCCN1CCOCC1)c1ccc(Cl)cc1` [Moclobemide], for which the nuclei count amounted to 90.8.

With `O=C1C(Cl)=C(NCCN2CCOCC2)C(=O)c2ncccc21`, the nuclei count was found to be 5.89.
